RECQ1 inh-1: qHTS Assay for Inhibitors of RecQ-Like Dna Helicase 1 (RECQ1); ATP-dependent DNA helicase Q1 (Homo sapiens), P46063; RECQ1 DNA unwinding, red fluorescence kinetic read; hit rate 0.54% among 240,000; Potency, µM (series often up to 57.3 µM), for inactives: top-dose activity, negative = inhibition, hits mostly inhibitors;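 also: plate controls were vehicle for no effect and no enzyme for full effect; nearly all actives have a fitted effect of over 30% in size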
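50 nM RECQ1T1 preincubated 15 min with compound in Tris pH 8.0 buffer with MgCl2, DTT, Tween-20 and 2.5 ug/ml poly(dI-dC); started with 200 nM TAMRA/BHQ-2 forked duplex and 2 mM ATP. Unwinding read as fluorescence (525/598 nm), two reads 2 h apart.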
WRN helicase inh: qHTS for Inhibitors of WRN Helicase; WRN helicase unwinding, fluorescent forked duplex, kinetic; Potency, µM (titrated, usually from 114 µM), for inactives: at the top dose activity change, negative = inhibition, actives largely listed as inhibitors; hit rate 0.46% among 360,000; AID 651768, 2012; also: nearly all actives have a fitted effect of over 55% in size
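Primary qHTS, 1536-well format. 20 nM WRN + compound, 15 min RT; start with 100 nM forked fluorophore/quencher duplex, 2 mM ATP (final); kinetic read ex 525/em 598 nm.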
L3MBTL1 block: qHTS Assay for the Inhibitors of L3MBTL1. hit rate 0.66% among 230,000. AlphaScreen L3MBTL1–H3K9me1 peptide binding. Potency, µM (highest dose often 57.1 µM), for the others: at the top dose activity, negative = inhibition, actives largely listed as inhibitors. AID 485360, 2010; also: nearly all actives have a fitted effect of over 60% in size
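Displacement of a biotinylated histone H3(1-15) peptide monomethylated at Lys9 (75 nM) from L3MBTL1 (50 nM) was measured by AlphaScreen after a 30 min room-temperature compound incubation; cefsulodin titration served as intraplate control.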
FEN1 inh: qHTS Assay for the Inhibitors of Human Flap endonuclease 1 (FEN1); Recombinant FEN1 flap cleavage, fluorescence, 15 min; P39748; hit rate 0.35% among 390,000; Potency, µM (series often up to 114 µM), without a hit: at the top dose activity change, negative = inhibition, usual class: inhibitors; AID 588795, 2011; also: nearly all actives have a fitted effect of over 65% in size
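FEN1 at 10 nM preincubated with compounds 15 min at room temperature, then flap DNA substrate added at 50 nM final. Signal read at 0 and 15 min; concentration-response fitted with four-parameter Hill equation.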
BLM inh: qHTS Assay for Inhibitors of Bloom's syndrome helicase (BLM). RecQ-like DNA helicase BLM (Homo sapiens), P54132. recombinant BLM DNA unwinding, fluorescence dequenching. Potency, µM (highest dose often 56.1 µM), inactives show top-dose activity change, negative = inhibition, hits mostly inhibitors. hit rate 0.2% among 350,000. AID 2528, 2010;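 also: plate controls were vehicle for no effect and no enzyme for full effect; nearly all actives have a fitted effect of over 35% in size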
RECQ1 inh conf: Confirmation qHTS Assay for Inhibitors of RecQ-Like Dna Helicase 1 (RECQ1); shares compounds with RECQ1 inh-1; RECQ1 helicase DNA unwinding, fluorescence; Potency, µM (titrated, usually from 229 µM), for the others: top-dose activity change, negative = inhibition, actives largely listed as inhibitors; hit rate 28% among 610; also: nearly all actives have a fitted effect of over 45% in size
RECQ1 ADP FP: Counterscreen for RECQ1 Inhibitors: ADP Fluorescence Polarization Displacement Assay | shares compounds with RECQ1 inh-1 | ADP fluorescence polarization displacement counterscreen | Potency, µM (top dose mostly 228 µM), inactives show at the top dose activity change, negative = inhibition, actives largely listed as inhibitors | hit rate 27% among 530 | AID 2711, 2010; also: nearly all actives have a fitted effect of over 45% in size
RECQ1 inh-2: Confirmation qHTS Assay for Inhibitors of RecQ-Like Dna Helicase 1 (RECQ1) - Round 2 Cherry Picks. shares compounds with RECQ1 inh-1. recombinant RECQ1 DNA unwinding, red fluorescence. Potency, µM (doses to about 119 µM), for inactives: at the top dose activity, negative = inhibition, hits mostly inhibitors. hit rate 15% among 1,100. AID 504841, 2011; also: nearly all actives have a fitted effect of over 50% in size
* hit, by the source's call; i = inactive; u = inconclusive; x = not tested or not shown; [ ] = remark or other dose. A selection: hits, their analogues and other compounds. The true share with any hit is near 0.99%. Calls follow the shape of the dose curve; as a rule, active = well fitted curve in the direction sought with a large enough effect; inconclusive = small, poorly fitted or top-dose-only effect, or another doubt; inactive = no such curve, though single readings can be large; an effect the other way counts as inactive or inconclusive. Unless noted, % is scaled to controls: 0 for no effect and ±100 for the full control effect; potency is read from the fitted curve at half-maximal effect.

SMILES	RECQ1 inh-1	WRN helicase inh	L3MBTL1 block	FEN1 inh	BLM inh	RECQ1 inh-2	others
N#CC1(C#N)C(c2ccccc2)OC23CCCCCC2C1(C#N)C(=N)O3 (centres undefined)	-3.2%	-26.8%	-3.5%	-8.9%	-7.6%	x
O=C(Nc1nc2ccc(SC(F)F)cc2s1)c1ccc(NS(=O)(=O)c2ccc(F)c(F)c2)cc1	u	-30.9%	-12.0%	u	-18.6%	u
c1coc(-c2nn3c(-c4ccco4)nnc3s2)c1	u	u	-28.7%	-1.7%	-12.1%	u
Cc1ccc(-n2c(Cc3cccn3C)nnc2SCC(=O)N2CCc3ccccc32)cc1	0.224µM*	-2.1%	-0.3%	-17.1%	-16.7%	-9.4%	RECQ1 inh conf=17.0%[114 µM];RECQ1 ADP FP=13.7%[91.9 µM]
OCCSc1nc(-c2ccccc2)nc2ccc(F)cc12	i	5.6%	8.0%	-25.6%	-2.9%	x
COc1ccc(/C=N/NC(=O)C(=O)/C=C2\NC3(CCCC3)Cc3ccccc32)cc1	-2.7%	-5.8%	-5.1%	-9.5%	-0.7%	x
COc1cc(NC(=O)CSc2nc3ccccc3cc2C)c(C(=O)O)cc1OC	-6.1%	-9.6%[57.1 µM]	2.7%	3.8%	-2.0%	x	RECQ1 inh conf=12.6%;RECQ1 ADP FP=u
COC(=O)c1ccc(CN2[C@@H]3C[C@@H](O)CC[C@@H]3C[C@H]2C(=O)OC)cc1	-1.7%	x	x	x	0.9%	x
O=C1C(Cl)=C(NCCN2CCOCC2)C(=O)c2ccccc21	x	-7.0%	x	-12.7%	-9.3%	x
CN=c1scc(-c2ccccc2F)n1/N=C/c1ccc[nH]1	i	0.4%	x	0.0%	-6.7%	x
Cc1ccc(NC(=O)CN2C(=O)N/C(=C/c3ccc(C)o3)C2=O)cc1	-7.0%	-13.2%	-3.1%	-0.1%	-6.8%	x
Cc1cc(C)cc(NC(=O)c2nnn(Cc3cc(C)ccc3C)c2N)c1	1.78µM*	-7.3%	-3.8%	u	-8.9%	-18.0%	RECQ1 inh conf=u;RECQ1 ADP FP=u
O=C(c1ccc(Cl)cc1)N1CCN(c2cccc3[nH]ccc23)CC1	u	4.1%	-26.6%	0.5%	3.1%	-4.4%
Cc1cc(N2CCN(c3nc(-c4ccccc4)cs3)CC2)c2ccccc2n1	8.91µM*	5.3%	-3.8%	7.3%	-10.7%	-7.5%	RECQ1 inh conf=0.1%[114 µM];RECQ1 ADP FP=-1.6%[91.9 µM]
COc1cc(/C=C2\SC(=O)N(c3ccccc3Cl)C2=O)cc([N+](=O)[O-])c1O	u	-15.6%[11.6 µM]	u	u	-2.8%	x
COC(=O)c1c(NC(=O)/C=C/C(=O)O)sc(C)c1-c1ccc(C)c(C)c1	2.2%	-27.9%[57.1 µM]	4.0%	4.8%	-2.8%	x
CC(=O)Oc1ccc(C(=O)Nc2cccc(C(=O)c3cccc(NC(=O)c4ccc(OC(C)=O)cc4)c3)c2)cc1	14.1µM*	u	-7.6%	u	-28.5%	u
NS(=O)(=O)c1ccc(NC(=O)Cn2ncc3c2-c2ccccc2OC3)cc1	4.9%	-23.6%	x	4.9%	-8.5%	x
COc1ccc(C)cc1NC(=O)COC(=O)Cc1ccc(-c2ccccc2)cc1	u	-5.3%	5.8%	-19.2%	-12.4%	-6.9%
COc1ccc(CCN2CC(C(=O)OCC(=O)NC(Cc3ccccc3)C(C)=O)CC2=O)cc1OC (centres undefined)	x	2.6%	x	-9.7%	x	x
CNC(=O)COC(=O)c1c2c(nc3ccccc13)CCC2	u	-17.2%[57.1 µM]	u	u	-12.2%	u
CC(C)(C)c1ccc(/C=C/C(=O)O)s1	-14.9%	-2.3%	x	9.6%	-8.2%	x
O=C(O)/C=C/c1cccc(NC(=O)c2ccccc2)c1	-4.9%	1.6%	2.5%	4.1%	1.4%	x
CC1(C)C2CC[C@]3(C)C(CC=C4[C@@H]5C[C@@](C)(CO)[C@@H](O)C[C@]5(C(=O)O)CC[C@]43C)[C@@]2(C)CC[C@@H]1O (some centres undefined)	x	3.9%	x	-12.7%	x	x
CNc1ccc(Br)cc(C(=O)/C=C/c2ccc(OC)cc2)c1=O	u	-7.8%[11.6 µM]	-16.3%	3.8%	u	-12.8%
SMILES	RECQ1 inh-1	WRN helicase inh	L3MBTL1 block	FEN1 inh	BLM inh	RECQ1 inh-2	others
COc1cccc([C@@H]2Nc3ccc(C(=O)O)cc3[C@@H]3C=CC[C@@H]32)c1OC	x	x	x	-14.6%	3.7%	x
CN(C)c1ccc(/C=C/c2cc[n+]([O-])cc2)cc1	-5.7%	x	-0.1%	x	1.0%	x
Cc1ccc(-c2csc(NC(=O)C3=NN(c4ccccc4)C(=O)CC3)n2)cc1	u	-1.4%	-14.3%	-12.5%	-5.8%	-13.3%
COC(=O)Nc1ccc(S(=O)(=O)N2CCCC(C(=O)N3CC(C)OC(C)C3)C2)cc1 (centres undefined)	-12.8%	-0.1%	-2.7%	-7.3%	-5.6%	x	RECQ1 inh conf=-1.6%;RECQ1 ADP FP=12.4%
Cc1ccc(-n2nc(-c3ccco3)cc2C(=O)O)cc1	20µM*	44.7µM*	x	-8.5%	0.5%	u
CCOC(=O)c1sc2ncnc(NCc3ccco3)c2c1C	u	-34.1%	x	10.6%	-9.3%	-9.1%
Cc1ccc(C2=NN=C(NC(=O)CSc3nnc4c5ccccc5n(C)c4n3)SC2)cc1	11.2µM*	-16.2%	-28.4%	2.9%	-17.1%	x	RECQ1 inh conf=-2.4%[114 µM]
CCOc1cccc(C(=O)NNC(=O)CCC(=O)O)c1	i	-30.3%[57.1 µM]	8.6%	-6.9%	5.4%	x
CC1(C)c2ccccc2N2CCC(=O)NC21/C=C/c1ccco1 (centres undefined)	u	-5.8%	-1.3%	-1.2%	-6.5%	-4.2%
O=[N+]([O-])c1ccc(/C=C/C2=NN(c3ccccc3)C(c3ccco3)C2)o1 (centres undefined)	u	u	u	-8.5%	-22.2%	7.94µM*
O=C(NCc1ccco1)C(=O)NCC1OCCN1S(=O)(=O)c1ccc(F)cc1 (centres undefined)	i	-7.0%	-5.4%	2.1%	-4.9%	x
COC(=O)/C(=C/Nc1ccc(O)cc1)[N+](=O)[O-]	-25.9%	-6.1%	x	-22.6%	-28.2%	x
COC(=O)c1sccc1NC(=S)N1CCN(c2ccccc2)CC1	-12.0%	-11.1%	-1.7%	-13.8%	-7.2%	x

Compound activity from PubChem BioAssay.
